High-throughput results from PubChem BioAssay.
Rows were chosen to be rich in hits. Some 3.4% of all compounds tested hit in one or more screens of this group.
PP5 inh = PP5 (human) phosphatase inhibition. 320,000 tested, 0.18% active. inhibition, % at 6.7 µM. purified PP5c, OMFP substrate fluorescence;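 active = inhibition above the campaign's mean inhibition across all tested compounds plus 3 SD, cut at about 9.5% in these data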
pPAFAH FP inh = inhibitors of human plasma PAF acetylhydrolase (pPAFAH); Q13093; recombinant pPAFAH, FP-rhodamine probe fluorescence polarization; inhibition, % at 3.39 µM; 330,000 tested, 1.5% active; AID 463082;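 active = inhibition above the mean inhibition across the screen plus 3 SD, cut at about 25% in these data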;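 note: inhibitors block binding of the rhodamine activity-based probe so polarization drops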
PAFAH1B2 inh = blocks human PAF acetylhydrolase 1b catalytic subunit 2; P68402; recombinant PAFAH1B2, FP-rhodamine activity probe, fluorescence polarization; inhibition, % at 3.39 µM; 340,000 tested, 1.2% active;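 active = inhibition above the mean of all tested compounds plus 3 SD, cut at about 24% in these data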
PP1 inh = counter-screen for PP5 inhibitors: inhibitors of human PP1-alpha; inhibition, % at 6.7 µM; P62136; AID 2235; 320,000 tested, 0.9% active; purified PP1alpha, OMFP fluorescence;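 active = inhibition above the mean inhibition of all tested compounds plus 3 SD, computed separately for each screening campaign, cut at about 15% in these data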
Target sequence (P62136 whole entry, looked up): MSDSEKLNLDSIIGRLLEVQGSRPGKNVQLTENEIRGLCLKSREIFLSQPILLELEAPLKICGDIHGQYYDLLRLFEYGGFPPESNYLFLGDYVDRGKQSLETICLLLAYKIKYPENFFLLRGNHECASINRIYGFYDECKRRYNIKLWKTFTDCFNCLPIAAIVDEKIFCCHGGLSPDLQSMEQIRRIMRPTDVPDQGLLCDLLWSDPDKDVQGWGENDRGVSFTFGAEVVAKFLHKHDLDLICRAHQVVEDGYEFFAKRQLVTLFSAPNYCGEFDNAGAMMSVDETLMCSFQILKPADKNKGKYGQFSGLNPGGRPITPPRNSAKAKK
PAFAH1B3 FP inh = PAFAH1B3 (human) inhibition; inhibition, % at 3.39 µM; recombinant PAFAH1B3, FP-rhodamine probe, fluorescence polarization; 340,000 tested, 0.28% active; Q15102;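 active = inhibition above the screen-wide average of all tested compounds plus 3 SD, cut at about 25% in these data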
Target sequence (Q15102 whole entry, looked up): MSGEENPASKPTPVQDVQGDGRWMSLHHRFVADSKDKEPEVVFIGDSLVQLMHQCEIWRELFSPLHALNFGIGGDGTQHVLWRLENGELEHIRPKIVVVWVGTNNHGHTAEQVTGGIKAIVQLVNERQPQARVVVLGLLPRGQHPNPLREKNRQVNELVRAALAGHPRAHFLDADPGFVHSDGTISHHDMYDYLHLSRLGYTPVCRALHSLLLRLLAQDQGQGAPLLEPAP
PAFAH2 inh = PAFAH2 (human) inhibition; Q99487; recombinant PAFAH2, FP-rhodamine activity probe, fluorescence polarization; inhibition, % at 3.39 µM; 340,000 tested, 0.99% active; AID 492956;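 active = inhibition above the mean over all tested compounds plus 3 SD, cut at about 30% in these data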;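 note: inhibitors block probe labeling of enzyme so polarization drops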
PAFAH2 FP conf = PAFAH2 (human) inhibition, confirmed; shares compounds with PAFAH2 inh; recombinant PAFAH2, FP-rhodamine activity probe, fluorescence polarization; inhibition, % at 3.39 µM; 2,300 tested, 65% active;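 active = mean inhibition over three repeats above a set limit taken from the earlier primary screen, cut at about 30% in these data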;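 note: inhibitor blocks binding of rhodamine activity probe so polarization falls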
Each line names hits and unclear results; the compound was inactive in the other large screens (follow-up assays come after a bar, where shown).

CCN(CC)S(=O)(=O)c1ccc(C)c(NC(=O)COC(=O)c2ccc(C)c(S(=O)(=O)N3CCOCC3)c2)c1	PAFAH2 inh 81 | PAFAH2 FP conf 61
Cc1c(C(=O)O)cnc2cc(-c3ccc(Cl)cc3)nn12	none
CCN(CC)S(=O)(=O)c1ccc(Cl)c(NC(=O)COC(=O)C2CCCCC2)c1	PAFAH2 inh 46 | PAFAH2 FP conf 31
CC1=NOC(=O)/C1=C\c1ccc(-c2ccccc2Br)o1	PAFAH2 inh 44 (no result: PP5 inh, pPAFAH FP inh, PP1 inh) | PAFAH2 FP conf inactive
CCN(CC)S(=O)(=O)c1ccc(C)c(NC(=O)COC(=O)C=C(C)C)c1	PAFAH2 inh 33 | PAFAH2 FP conf 48
Cc1ccc(OCCN2C(=O)c3ccccc3C2=O)c([N+](=O)[O-])c1	none
COc1ccc(CCC(=O)OCC(=O)Nc2c(C)n(C)n(-c3ccccc3)c2=O)cc1	none
Cc1ccc(C(=O)NCC(=O)OCC(=O)NC2CCCC(C)C2C)s1 (stereo not drawn)	PAFAH2 inh 48 | PAFAH2 FP conf 31
Cc1ccc(S(=O)(=O)NCc2n[nH]c(=S)n2C)cc1	none
Cc1ccc(S(=O)(=O)NC(C)CCc2ccccc2)cc1C(N)=O (stereo not drawn)	none
CC1CCCC(NC(=O)COC(=O)c2ccc(Cl)nc2)C1C (stereo not drawn)	PAFAH2 inh 33 | PAFAH2 FP conf inactive
CCCCOC(=O)c1ccc(NC(=O)c2ocnc2C)cc1	none
O=c1oc(-c2ccccc2F)nc2c1cnn2-c1ccccc1	PAFAH2 inh 74 | PAFAH2 FP conf 45
O=C(OCc1nnc(-c2ccccc2)o1)c1ccco1	PAFAH2 inh 45 | PAFAH2 FP conf 42
O=C(NCCCCCCOC1=NS(=O)(=O)c2ccccc21)C(=O)Nc1ccccc1	none
CC(C)(C)c1nc2scc(-c3ccc(Br)cc3)c2c(=O)o1	none
COC(=O)c1c(-c2c(Cl)cccc2Cl)noc1NC(=O)NN1CCCCC1	PAFAH2 inh 75 | PAFAH2 FP conf 68
Cc1cccc(NC(=O)COC(=O)c2cccs2)c1C	PAFAH2 inh 68 | PAFAH2 FP conf 56
COc1ccc(-c2nc3ccccc3c(=O)o2)cc1OC	PAFAH2 inh 41 | PAFAH2 FP conf 34
CC1(NC(=S)NCCCCCCNC(=S)NC2(C)CCS(=O)(=O)C2)CCS(=O)(=O)C1 (stereo not drawn)	none
O=C(COC(=O)CC1CCCC1)Nc1ccc(Cl)cc1	PAFAH2 inh 80 (no result: PP5 inh, pPAFAH FP inh, PP1 inh) | PAFAH2 FP conf 74
Cc1cccc(NC(=O)COC(=O)c2n[nH]c3ccccc23)c1C	PAFAH2 inh 59 | PAFAH2 FP conf 46
Cc1ccc(NC(=O)COC(=O)CNC(=O)c2ccc(C)s2)cc1	none
O=C(COC(=O)c1cccs1)NC1CCCC1	PAFAH2 inh 81 | PAFAH2 FP conf 74
COc1ccc(/C=C/C(=O)OCC(=O)NCC2CCCO2)cc1 (stereo not drawn)	PAFAH2 inh 37 | PAFAH2 FP conf 30
COc1cc(Cl)c(NS(=O)(=O)c2ccc(-c3ccc(=O)[nH]n3)o2)c(OC)c1	PAFAH2 inh 32 | PAFAH2 FP conf inactive
Nc1cccc2c1C(=O)N(C(=O)/C=C/c1ccc(F)cc1)C2=O	none
C=CCOc1ccc(C2NC(=O)c3ccccc3O2)cc1OCC (stereo not drawn)	none
COc1ccc(C(=O)C2C(c3ccc(-c4ccccc4[N+](=O)[O-])o3)NC(=O)NC2(O)C(F)(F)F)cc1 (stereo not drawn)	none
C=CCNC(=O)/C(C#N)=C/c1cc(Br)ccc1OC	PAFAH2 inh 33 | PAFAH2 FP conf inactive
O=C(O)c1cc(S(=O)(=O)Nc2ccccc2C(=O)O)ccc1O	none
O=C(Nc1cccc(Cl)c1)c1cc(N=Nc2ccc([N+](=O)[O-])cc2Cl)ccc1O	PAFAH2 inh 33 | PAFAH2 FP conf inactive
O=C(O)c1cccc(N/N=C/C2=C(Cl)c3cc(Cl)ccc3SC2)c1	PAFAH2 inh 36 (no result: PP5 inh, pPAFAH FP inh, PP1 inh) | PAFAH2 FP conf inactive
O=C(COC(=O)/C=C/c1ccccc1)NC1CCCC1	PAFAH2 inh 84 (no result: PP5 inh, PP1 inh) | PAFAH2 FP conf 74
COc1ccc(/C=C/C(=O)OCC(=O)NCCC2=CCCCC2)cc1OC	PAFAH2 inh 65 | PAFAH2 FP conf 50
Cn1c(=O)oc2cc(NC(=O)CCl)ccc21	none
O=C(COC(=O)/C=C/c1ccccc1)NC1CCCCC1	PAFAH2 inh 76 | PAFAH2 FP conf 83
CSc1ccccc1N=Cc1nc(-c2ccccc2)oc1O	none
O=[N+]([O-])c1ccc(O)c(N=Cc2sc3ccccc3c2O)c1	PAFAH2 inh 33 | PAFAH2 FP conf inactive
Cc1cc(C(=O)N2CCc3ccccc3C2)no1	none
CC1CCCC(NC(=O)COC(=O)c2cccnc2Cl)C1C (stereo not drawn)	PAFAH2 inh 67 | PAFAH2 FP conf 51
COc1cccc(/C=C/C(=O)OCC(=O)Nc2ccc(Cl)c(S(=O)(=O)N(C)C)c2)c1OC	PAFAH2 inh 82 | PAFAH2 FP conf 73
Oc1cc(NCc2ccc(F)cc2)cc2cccnc12	none (no result: PP5 inh, PP1 inh)
N#Cc1ccc(-c2csc(NC3=NCCCCC3)n2)cc1	none (no result: PP5 inh, pPAFAH FP inh, PP1 inh)
CCOc1ccccc1-n1nnnc1SCC(=O)N1CCCC1=O	PAFAH2 inh 66 (no result: PP5 inh, PP1 inh) | PAFAH2 FP conf 56
C=CCSc1nnc(NC(=O)C2CC(=O)N(Cc3ccc(C)cc3)C2)s1 (stereo not drawn)	none
Cc1ccc(CN2CC(C(=O)Nc3cccc(C)n3)CC2=O)cc1 (stereo not drawn)	none
O=c1oc2ccccc2c(Nc2ccc3ccccc3c2)c1[N+](=O)[O-]	PAFAH2 inh 34 | PAFAH2 FP conf inactive
CCOc1ccc(NC(=O)COC(=O)CC2CCCCC2)cc1	PAFAH2 inh 45 | PAFAH2 FP conf 41
Cc1cccc(NC(=O)CNC(=O)COC(=O)CCS(=O)(=O)c2ccccc2)c1C	none
O=C(O)c1c2c(nc3ccc(S(=O)(=O)N4CCC(C(=O)N5CCCCC5)CC4)cc13)CCCC2	none
NC(=O)CC(NC(=O)Cc1ccc(Cl)cc1)c1ccc(NCCOc2ccccc2)c([N+](=O)[O-])c1 (stereo not drawn)	none
COc1ccccc1CC(=O)Nc1ccccc1O	PAFAH2 inh 58 | PAFAH2 FP conf 60
CCc1cc2c(=O)[nH]c(-c3ccncc3)nc2s1	none
O=C(COC(=O)/C=C/c1cccc(F)c1)Nc1ccc(Cl)cn1	none
CCCNS(=O)(=O)c1cc2c3c(c1)C(C)C(=O)N3CCC2 (stereo not drawn)	none
O=c1oc(-c2cccc(Cl)c2)nc2c1cnn2-c1ccccc1	PAFAH2 inh 70 | PAFAH2 FP conf 52
CC1CCCC(NC(=O)COC(=O)c2cccs2)C1C (stereo not drawn)	PAFAH2 inh 81 | PAFAH2 FP conf 85
O=c1[nH]c(C2CCN(S(=O)(=O)Cc3ccccc3)CC2)nc2c1nnn2Cc1ccccc1	none
CC(=O)N(CN1C(=O)c2ccccc2C1=O)c1cccc(C)c1	none
